Assay results: PubChem BioAssay AID504652 (National Center for Advancing Translational Sciences (NCATS), 2011)
The whole screen tested about 360,000 compounds, of which about 11,000 (3.1%) were called active. Cut-off read from the data, not from the text of the source: active = activity change below about -30%; inactive = the rest. For the sample, actives were picked, then their nearest neighbours and some compounds at random.

What follows are molecules tested against D(1A) dopamine receptor (Homo sapiens) (UniProt P21728) (assay: Antagonist of Human D 1 Dopamine Receptor: qHTS). Conditions: HEK293 TREx D1 cells, calcium flux, dopamine EC80; at 10 µM; stronger effect = lower value.
D(1A) dopamine receptor (Homo sapiens), sequence (P21728 whole entry, looked up): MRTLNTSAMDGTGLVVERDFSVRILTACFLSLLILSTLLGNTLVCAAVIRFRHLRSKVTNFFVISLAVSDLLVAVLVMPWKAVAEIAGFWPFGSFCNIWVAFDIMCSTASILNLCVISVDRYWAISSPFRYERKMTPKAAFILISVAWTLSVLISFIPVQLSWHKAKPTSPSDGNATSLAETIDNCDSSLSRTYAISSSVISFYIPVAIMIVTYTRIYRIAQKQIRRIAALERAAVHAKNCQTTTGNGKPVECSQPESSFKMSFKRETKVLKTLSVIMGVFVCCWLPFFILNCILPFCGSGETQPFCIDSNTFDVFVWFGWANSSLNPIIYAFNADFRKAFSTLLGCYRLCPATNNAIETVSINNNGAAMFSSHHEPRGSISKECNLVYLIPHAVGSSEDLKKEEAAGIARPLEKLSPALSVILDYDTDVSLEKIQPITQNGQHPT
Method in brief: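 Tetracycline-induced HEK293 T-REx cells with force-coupled D1 receptor were loaded with a no-wash calcium dye. Compound was added after a 10 s baseline and read kinetically for 180 s; EC80 dopamine was then added and calcium flux followed another 180 s.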
% is set by controls: 0 for no effect and ±100 for the full control effect.

| SMILES | activity change, negative = inhibition |
| --- | --- |
| CCC(=O)N1CCc2cc(S(=O)(=O)NC(C(=O)NCCc3ccc(C)cc3)C(C)C)ccc21 (centres undefined) | 14.4% (inactive) |
| O=C(COc1ccccc1)Nc1ccc(N2CCN(C(=O)c3cccs3)CC2)cc1 | -10.9% (inactive) |
| CCc1nc2onc(C)c2c(=O)n1CC(=O)O | 10.4% (inactive) |
| CCOC(=O)C(=CNNc1ccsc1C(=O)OC)C(=O)OCC | 12.1% (inactive) |
| O=C(Nc1ccc2oc(-c3ccc(O)c(Br)c3)nc2c1)c1cc2ccccc2o1 | -6.68% (inactive) |
| CCOc1ccccc1NC(=O)C1CCCN(S(=O)(=O)c2cn(C)cn2)C1 (centres undefined) | -15.7% (inactive) |
| Cc1ccc(NC(=O)CNCc2ccccn2)cc1S(=O)(=O)N(C)C | -15% (inactive) |
| Cc1ccc(CNS(=O)(=O)c2ccc(-c3cc(C(F)(F)F)on3)s2)cc1 | 0.708% (inactive) |
| CCCSc1ncc(Cl)c(C(=O)Nc2sc3c(c2C(=O)NCCOC)CCCC3)n1 | 3.43% (inactive) |
| CCOCCCNC(=O)c1c(NC(=O)c2nc(SC)ncc2Cl)sc2c1CCCC2 | -26.2% (inactive) |
| COc1ccc(N2CCN(S(=O)(=O)c3ccc(-c4coc(C)n4)cc3)CC2)cc1 | 3.09% (inactive) |
| N#C/C(=C\c1ccccc1F)c1nc2ccccc2c(=O)[nH]1 | -3.28% (inactive) |
| CCCS(=O)(=O)N1CCCC(C(=O)NCCN2CCCCC2C)C1 (centres undefined) | -41.8% (active) |
| O=C(NCCCN1CCN(c2ccc(F)cc2)CC1)Nc1ccc([N+](=O)[O-])cc1 | -54.6% (active) |
| CC1CCCCN1CC(=O)N1CCCc2c1c(=O)oc1ccc(OCc3ccccc3)cc21 (centres undefined) | 4.23% (inactive) |
| Cc1cccc(NC(=O)Cn2c(C(F)(F)F)nc3ccccc32)c1C | -9.8% (inactive) |
| CC(C)(C)N(Cc1ccccc1)C(=O)c1ccncc1 | 1.43% (inactive) |
| O=C1OC(C(=O)Nc2cccc(Br)c2)Cc2ccccc21 (centres undefined) | 3.01% (inactive) |
| Cc1ccc(C)c(Cn2c(CCCNC(=O)C3CCCCC3)nc3ccccc32)c1 | -4.99% (inactive) |
| COc1ccccc1Nc1nc(N)nc(N)c1S(=O)(=O)c1ccccc1 | 3.62% (inactive) |
| CCOc1ccc(N(CC(=O)NCCc2ccc(OC)cc2)S(C)(=O)=O)cc1 | 6.98% (inactive) |

| SMILES | activity change, negative = inhibition |
| --- | --- |
| Cc1nn(C)cc1CNC(=O)Nc1ccc(Cl)cc1 | 5.45% (inactive) |
| COC(=O)CCc1sc(Nc2ccc(Br)cc2)nc1-c1ccc(OC)cc1 | -33.1% (active) |
| COc1cc(C(=O)N/C(=C\c2cn(C)c3ccccc23)C(=O)N2CCOCC2)cc(OC)c1OC | -33.6% (active) |
| COc1cc(OC)c(OC)cc1/C=C/c1nc2cc3ccccc3cc2c(=O)n1-c1ccc(F)c(Cl)c1 | -0.661% (inactive) |
| COc1ccc(C(=O)c2c(C)oc3cc([N+](=O)[O-])c(O)c([N+](=O)[O-])c23)cc1 | 12.5% (inactive) |
| CCOc1ccc(NC(=O)CSc2c3c(nc4ccccc24)CCCC3)cc1 | -2.6% (inactive) |
| Cc1[nH]n(C)c(=O)c1C(=O)c1c(-c2c(Cl)cccc2Cl)noc1C | -9.05% (inactive) |
| Cc1nn(-c2ccccc2)c(-n2cccc2)c1C(=O)O | -45.8% (active) |
| CCN(Cc1ccccc1)C(=O)c1cn(-c2cccc(OC)c2)c(=O)c2ccccc12 | -4.13% (inactive) |
| Cc1ccc(NS(=O)(=O)c2ccc(C(=O)NCCCN3CCOCC3)cc2)cc1 | 26.5% (inactive) |
| Cc1ccc(C(=O)CSc2nc(-c3ccccc3)nc3c2CCCC3)c(C)c1 | 17.2% (inactive) |
| CCN1CCN(CCCNC(=O)c2ccc3c(c2)sc2nc(-c4ccc(OC)cc4)cn23)CC1 | -14.6% (inactive) |
| COc1ccc(C(=O)NC2CC(C)(C)NC(C)(C)C2)cc1OC | -30.4% (active) |
| CC(C)(O)C#Cc1ccc(CN2CCC(CO)(CCc3ccccc3)CC2)cc1 | 10.7% (inactive) |
| CCCS(=O)(=O)c1c(Nc2ccccc2C)sc(C(=O)c2ccccc2)c1N | 0.973% (inactive) |
| O=C(CCN1CCN(c2ccccc2)CC1)NNC(=S)Nc1ccccc1 | -7.38% (inactive) |
| COc1ccc(Nc2ncc(C(=O)Nc3cc(C)ccc3OC)c3ccccc23)cc1 | -5.45% (inactive) |
| Oc1ccc(-c2csc(Nc3cccnc3)n2)cc1 | -30.4% (active) |
| CCOC(=O)c1cccc(NC(=O)C(Cc2ccccc2)NS(=O)(=O)c2cccc3nsnc23)c1 (centres undefined) | -3.2% (inactive) |
| COc1ccc(Cl)cc1NC(=O)NC(C)C(C)(C)C (centres undefined) | -26.1% (inactive) |
| Cc1ccc(C(=O)CS(C)(=O)=O)cc1 | -33.3% (active) |

| SMILES | activity change, negative = inhibition |
| --- | --- |
| COc1cc(NS(=O)(=O)c2ccc(NC(=O)c3ccc(S(=O)(=O)N4CCCCC4)cc3)cc2)ncn1 | -62.1% (active) |
| CC(C)CCN(C(=O)Nc1ccc(Cl)c(Cl)c1)C(C)c1cccs1 (centres undefined) | -22.4% (inactive) |
| COc1ccc2c(c1)Cc1sc(NC(=O)c3ccccc3Br)nc1-2 | 6.21% (inactive) |
| O=C(NCc1ccc2c(c1)CCN2C(=O)c1ccccc1)Nc1cc(F)ccc1F | 1.84% (inactive) |
| COc1ccc(CNC(=O)COC(=O)c2c(C)nn(-c3ccccc3)c2C)cc1OC | -26% (inactive) |
| O=C(Nc1ccc(Br)cc1)c1ccc(Br)c(S(=O)(=O)NCc2ccccc2)c1 | -21.6% (inactive) |
| COc1cccc(N2CCN(C(=O)CCCCCn3c(=O)[nH]c4ccccc4c3=O)CC2)c1 | -11.8% (inactive) |
| O=c1c(=O)n(Cc2c(F)cccc2Cl)ccn1Cc1ccccc1 | -3.28% (inactive) |
| Cc1cccc(N2CCN(C(=O)c3ccc(Nc4nc5ccccc5n5nnnc45)cc3)CC2)c1C | -6.91% (inactive) |
| Cc1cc(C)cc(OCC(=O)Nc2nc(-c3ccc(F)cc3)ns2)c1 | -4.25% (inactive) |
| CCOc1ccc(S(=O)(=O)N2CCC(C(=O)OCc3ccc(OC)cc3)CC2)cc1 | -16.6% (inactive) |
| O=C(NCCCN1CCOCC1)c1ccccc1NS(=O)(=O)c1ccc(Br)cc1 | -0.557% (inactive) |
| CCCN(CCC)C(=O)C1CCCN(c2ncnc3c2nc2n3CCCCC2)C1 (centres undefined) | 11.5% (inactive) |
| COc1cccc(CNC(=O)c2ccc3c(c2)N(Cc2ccc(C(F)(F)F)cc2)C(=O)c2ccccc2S3)c1OC | -2.43% (inactive) |
| COc1cc(CCC(=O)N2CCN(c3ccccc3Cl)CC2)cc(OC)c1OC | -35% (active) |
| Cc1ccc(S(=O)(=O)c2c(N)n(C)c3nc4ccccc4nc23)cc1 | -3.59% (inactive) |
| Cc1cc(C)c(NC(=O)CCc2c(C)nc3c(c(C)nn3C(C)(C)C)c2C)c(C)c1 | 1.02% (inactive) |
| CCOC(=O)c1ccc(NC(=O)Cn2c(=O)cc(C)c3c(C)nn(-c4cccc(F)c4)c32)cc1 | -13.3% (inactive) |
| O=C(Nc1ccc(F)cc1)N1CCCC(c2nc3c(nnn3Cc3ccccc3Cl)c(=O)[nH]2)C1 (centres undefined) | 2.43% (inactive) |
| O=C(CNC(=O)c1ccccc1)OC(C(=O)Nc1cc([N+](=O)[O-])ccc1F)c1ccccc1 (centres undefined) | 4.21% (inactive) |
| CCOc1cc(C)c(S(=O)(=O)NCc2ccccn2)cc1C | -15% (inactive) |

| SMILES | activity change, negative = inhibition |
| --- | --- |
| COc1cccc(Cn2cc(/C=N/NC(=O)c3cc(O)cc(O)c3)c3ccccc32)c1 | 3.21% (inactive) |
| COc1ccccc1CNC(=O)C(Cc1ccccc1)NS(=O)(=O)c1ccc2c(c1)oc(=O)n2C (centres undefined) | 3.15% (inactive) |
| Cc1cccc(CC(=O)Nc2cccc(-c3cn4cccnc4n3)c2)c1 | -7.29% (inactive) |
| Cc1ccc(NC(=O)Cn2nnc3sc4c(c3c2=O)CCC(C)C4)cc1 (centres undefined) | -17.2% (inactive) |
| COc1ccccc1C(=O)Nc1ccc(C)c(S(=O)(=O)N2CCCCC2)c1 | -2.3% (inactive) |
| CCOc1cc(C2C(C(=O)OC)=CN(C3CCCC3)C=C2C(=O)OC)cc(Br)c1O | -30.9% (active) |
| CC(=O)N/N=C(\C)c1ccc(Br)cc1Br | 25.3% (inactive) |
| Cc1ccc(S(=O)(=O)N(CC(=O)NCc2ccco2)c2ccccc2C)cc1 | -44.4% (active) |
| CCOc1ccc(CNC(=O)CCc2c(C)nn(-c3ccc(N4CCCCC4)nn3)c2C)cc1 | -12.9% (inactive) |
| CCOC(=O)NNc1cc(C(F)(F)F)ccn1 | -4.5% (inactive) |
| CCC(=O)N1CCc2cc(CNC(=O)Nc3ccccc3Cl)ccc21 | 8.55% (inactive) |
| CN1CCN(CC(O)COCc2ccc3c(c2)OCO3)CC1 (centres undefined) | -5.88% (inactive) |
| CCc1ccc(CN(Cc2ccco2)C(=O)COc2ccc(Cl)c(C)c2)cc1 | -3.05% (inactive) |
| C#CCOCCOCCOCCNc1nc(N2CCN(C(=O)[C@H](CCC(=O)O)n3cc(C(N)CO)nn3)CC2)nc(N2CCN(C(=O)[C@H](Cc3ccc(O)cc3)n3cc(C(N)[C@H](C)CC)nn3)CC2)n1 (some centres undefined) | -34.5% (active) |
| Cc1c(C(=O)N2CC(C)OC(C)C2)sc2nc(-c3ccccc3)cn12 (centres undefined) | -32.4% (active) |
| CCOC(=O)C1=C(CSc2nccn2C)NC(=O)NC1c1ccc(OC)cc1 (centres undefined) | -35% (active) |
| CCN(CC)S(=O)(=O)c1nnc(NC(=O)COc2ccccc2Cl)s1 | 1.29% (inactive) |
| CCCCCn1c(=O)[nH]c2cc(C(=O)Nc3cc(C)cc(C)c3)ccc2c1=O | -6.59% (inactive) |
| COc1cccc(CNCCc2c[nH]c3ccccc23)c1OCc1ccccc1F | -35.2% (active) |
| CCOC(=O)c1c(C)[nH]c(C)c1S(=O)(=O)N(C)CC(=O)N1CCN(c2ccccc2)CC1 | 1.35% (inactive) |
| Cc1nnc(SC(C)C(=O)Nc2ccc(S(=O)(=O)NC3CCCCC3)cc2)s1 (centres undefined) | -34.5% (active) |
